Structures are written as SMILES. Structures can show the parent of a compound that is named as a salt.

In this assay the test system is Saccharomyces cerevisiae BY4741 SeMeCo community. Kind of assay: z-score of subpopulation abundance vs DMSO median, subpopulation auxotrophic for UM; higher = larger share of this subpopulation than in DMSO controls. As to conditions: 10 µM; 24 h; SM minimal medium; subpopulation (auxotrophy): UM. Put shortly: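 Four plasmids, each restoring a single auxotrophy and encoding a distinct fluorescent protein, were carried by a Saccharomyces cerevisiae BY4741 community. After overnight growth to OD600 1.0 and dilution to 0.3, 70 µl per well was grown for 24 h in minimal SM medium on 384-well plates acoustically predosed with library drugs at 10 µM final. Following paraformaldehyde fixation, automated confocal microscopy was used, with single-auxotroph fluorescent strains defining thresholds and autofluorescence correction. Subpopulation abundance was then scored as a z-score against the vehicle-well median.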
Turning to `C#CCN[C@@H]1CCc2ccccc21` [Rasagiline Mesylate], the “z-score of subpopulation abundance” value was -0.05. As for `OCc1ccccc1O[C@@H]1O[C@H](CO)[C@@H](O)[C@H](O)[C@H]1O` [Salicin], the figure is -0.29; as for `CCCCCOc1ccc(-c2ccc(-c3ccc(C(=O)N[C@H]4C[C@@H](O)[C@@H](O)NC(=O)[C@@H]5[C@@H](O)[C@@H](C)CN5C(=O)[C@H]([C@@H](C)O)NC(=O)[C@H]([C@H](O)[C@@H](O)c5ccc(O)cc5)NC(=O)[C@@H]5C[C@@H](O)CN5C(=O)[C@H]([C@@H](C)O)NC4=O)cc3)cc2)cc1`, 1.54.

Take `COc1cc2c(cc1OC)[C@@H]1Cc3ccc(OC)c(OC)c3CN1CC2` [Rotundine]: the “z-score of subpopulation abundance” value was -0.01. As for `C[C@H](NCc1ccc(OCc2cccc(F)c2)cc1)C(N)=O` [Safinamide], the figure is 0.6. Then `CC1(C)S[C@@H]2[C@H](NC(=O)COc3ccccc3)C(=O)N2[C@H]1C(=O)O` [Penicillin V potassium salt], with 0.57. Turning to `CC[C@H]1OC(=O)C[C@@H](O)[C@H](C)[C@@H](O[C@@H]2O[C@H](C)[C@@H](O[C@H]3C[C@@](C)(O)[C@@H](O)[C@H](C)O3)[C@H](N(C)C)[C@H]2O)[C@@H](CC=O)C[C@@H](C)C(=O)/C=C/C(C)=C/[C@@H]1CO[C@@H]1O[C@H](C)[C@@H](O)[C@@H](OC)[C@H]1OC` [Tylosin], the “z-score of subpopulation abundance” value was found to be 0.88. Then `C[N+]1(C)[C@@H]2C[C@@H](OC(=O)C(O)(c3cccs3)c3cccs3)C[C@H]1[C@@H]1O[C@@H]12` [Tiotropium Bromide hydrate], with 0.07. Take `CN(C)CCc1c[nH]c2ccc(CS(=O)(=O)N3CCCC3)cc12` [Almotriptan Malate]: the “z-score of subpopulation abundance” value is -0.12. Then `CCC(=O)NS(=O)(=O)c1ccc(-c2c(-c3ccccc3)noc2C)cc1` [Parecoxib Sodium], with 0.8; and `CCN(CC)CCOCCOC(=O)C1(c2ccccc2)CCCC1` [Pentoxyverine Citrate], with -0.39.

For `Cc1cccc(C)c1NC(=O)C1CCCCN1C` (centres undefined) [Mepivacaine], the “z-score of subpopulation abundance” value turned out to be 0.24. As for `CC1=C(CC(=O)O)c2cc(F)ccc2/C1=C\c1ccc([S+](C)[O-])cc1` (centres undefined) [Sulindac], the figure is -1.2; as for `C#C[C@]1(O)CC[C@H]2[C@@H]3CCC4=CCCC[C@@H]4[C@H]3CC[C@@]21C` [Lynestrenol], 0.5; as for `CN(C)CCCN1c2ccccc2Sc2ccc(Cl)cc21` [Chlorpromazine HCl], 0.5. As for `NC(=O)N1c2ccccc2C=Cc2ccccc21` [Carbamazepine], the figure is -0.23; as for `C[C@@H]1CC(=O)NN=C1c1ccc(NN=C(C#N)C#N)cc1` [Levosimendan], 0.05. In the case of `NC[C@@H]1O[C@H](O[C@H]2[C@@H](O)[C@H](O[C@@H]3[C@@H](O)[C@H](N)C[C@H](N)[C@H]3O[C@H]3O[C@H](CN)[C@@H](O)[C@H](O)[C@H]3N)O[C@@H]2CO)[C@H](N)[C@@H](O)[C@@H]1O` [Neomycin sulfate], the “z-score of subpopulation abundance” value was -1.35. As for `C#CCC(Cc1cnc2nc(N)nc(N)c2n1)c1ccc(C(=O)N[C@@H](CCC(=O)O)C(=O)O)cc1` (some centres undefined) [Pralatrexate], the figure is -5.43; as for `CCCCCCCCCCCCCCCC[N+](C)(C)C` [Cetrimonium Bromide (CTAB)], 12.1; as for `C#C[C@]1(O)CC[C@H]2[C@@H]3CCC4=CCCC[C@@H]4[C@H]3C(=C)C[C@@]21CC` [Desogestrel], -1.41. As to `N#CC(c1ccc(Cl)cc1)c1c(Cl)cc(-n2ncc(=O)[nH]c2=O)cc1Cl` (centres undefined) [Diclazuril], the “z-score of subpopulation abundance” value is -1.39.

In the case of `COCCCN1CCC(NC(=O)c2cc(Cl)c(N)c3c2OCC3)CC1` [Prucalopride], the “z-score of subpopulation abundance” value was found to be 0.57.

For `CN(C/C=C/C#CC(C)(C)C)Cc1cccc2ccccc12` [Terbinafine HCl], the “z-score of subpopulation abundance” value is 1.94.

Consider `CC1(C)[C@H](C(=O)O)N2C(=O)C[C@H]2S1(=O)=O` [Sulbactam sodium], for which the “z-score of subpopulation abundance” value turned out to be 1.22.

In the case of `CC/C(=C(\c1ccccc1)c1ccc(OCCN(C)C)cc1)c1ccccc1` [Tamoxifen], the “z-score of subpopulation abundance” value came out at 0.21. As for `COC(=O)C1=C(C)NC(C)=C(C(=O)OCCN2CCN(C(c3ccccc3)c3ccccc3)CC2)C1c1cccc([N+](=O)[O-])c1` (centres undefined) [Manidipine 2HCl], the “z-score of subpopulation abundance” value is -0.8. For the molecule `CCC(C)(Oc1ccc(C2(c3ccc(OC(C)(CC)C(=O)O)cc3)CCCCC2)cc1)C(=O)O` (centres undefined) [Clinofibrate], the “z-score of subpopulation abundance” value is -2.08. As for `O=C1CCc2ccc(OCCCCN3CCN(c4cccc(Cl)c4Cl)CC3)cc2N1` [Aripiprazole], the figure is 0.58.

The values above are taken from the supplement of paper PMC8975748.
